Here are results for eight molecules from PubChem BioAssay (NCI).

This is part of a sample that, as a whole, favours compounds with a hit. Of some 83,000 tested, about 20% had one in any assay.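 The endpoint reported here, percent growth, reads 100 for growth as untreated, 0 for no net growth and -100 for all cells dead.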 Unmarked numbers belong to inactive results. Active and inactive are the calls of the source. Rule for the calls: active = growth percent below 10; inactive = the rest.

Test in all cases: NCI-60 one-dose screen, 48 h (100 = growth as untreated, 0 = no growth, -100 = all killed)
Holding throughout (settings): 10 µM unless noted

In experiment [1] the test system is NCI-H23 lung.
Experiment [2] deals with NCI-H226 lung.
Experiment [3] relates to NCI-H322M lung.
The test system of experiment [4] is HOP-62 NSCLC.
In experiment [5] the test system is NCI-H460 lung.
In experiment [6] the test system is HOP-92 NSCLC.
In experiment [7] the test system is NCI-H522 lung.
For experiment [8], the system named is A549/ATCC NSCLC.
Experiment [9] has as its system 786-0 renal.
Experiment [10] has as its system COLO 205 colon.
Experiment [11] deals with DU-145 prostate.
In experiment [12] the test system is K-562 leukemia.
In experiment [13] the test system is MALME-3M melanoma.
Experiment [14] deals with MDA-MB-231 breast.
For experiment [15], the system named is RXF 393 renal.
Experiment [16] has as its system SF-268 CNS.
Experiment [17] has as its system SF-295 CNS.
Experiment [18] relates to SF-539 CNS.
For experiment [19], the system named is UACC-257 melanoma.
Experiment [20] relates to M14 melanoma.

On to `Cc1ccc(NC(=O)Cc2ccc(/C=C/C(=O)c3ncc[nH]3)cc2)cc1`, for which the growth in [1] was 41.6%; in experiment [2], 89.7%; in experiment [3] it was 63.9%; in experiment [4], 43.4%; in experiment [5], 7.31% (active); in experiment [6], 82%. In addition, the growth was 43.6% in experiment [7]; 62.1% in experiment [8]; 29.7% in [9]; 49.2% in experiment [10]; 16% in [11]; 8.84% (active) in experiment [12]. Besides, the growth in experiment [13] was 96.3%; in experiment [14], 56.6%; in experiment [15] it was 52.7%; in experiment [16], 24.7%; in [17], 24%; in [18], -14.8% (active). The growth was 83.4% in experiment [19] and 82.5% in experiment [20].
For the molecule `COc1ccccc1NS(=O)(=O)c1cccc(C(=O)Nc2ccc(Br)cc2)c1`, the growth in experiment [1] is 35.9%; in experiment [2], 44.2%; in [3] it was 53.1%; in experiment [4], 62.9%; in [5], 47%; in experiment [6], 38.9%. In addition, the growth in experiment [7] is 46.7%; in experiment [8], 46%; in experiment [9] it was 59.5%; in experiment [10], 57.9%; in experiment [11], 52.1%; in experiment [12], 25.6%. Also, the growth in [13] is 32%; in experiment [14], 50.6%; in experiment [15], 57.7%; in [16], 30.9%; in [17], 27%; in experiment [18], 64.3%. Also, the growth in experiment [19] is 32.9%; in experiment [20] it was 38.9%.
For `COC(=O)/C=C1\S/C(=N\NC(=O)c2cc3ccc2/C=C\c2ccc(cc2)/C=C\3)N(c2ccccc2)C1=O`, the growth in [1] was 40.4%; in experiment [2], 73.8%; in [3], 68.5%; in [4], 3% (active); in [5] it was 60.7%; in experiment [6] it was 75.3%. The growth in experiment [7] is 41.5%; in [8], 69.1%; in [9] it was -0.285% (active); in experiment [10], 47.7%; in experiment [11], 50.9%; in experiment [12] it was 27%. Besides, the growth in [13] is 78.8%; in experiment [14], 32.5%; in [15], 5.34% (active); in experiment [16] it was 72.5%; in experiment [17], 62.6%; in experiment [18], -22.5% (active). The growth in experiment [19] is 69.2%; in experiment [20], 53.1%.
Consider `NC1[C@H](c2c[nH]c3ccccc23)c2c([nH]c3ccccc23)[C@H]1c1c[nH]c2ccccc12` (stereo not given in full), for which the growth was 85.7% in experiment [1]; 92.1% in experiment [2]; 91.6% in experiment [3]; 90.1% in experiment [4]; 97.1% in experiment [5]; 84.2% in [6]. Also, the growth is 88.5% in experiment [7]; 90.6% in experiment [8]; 96.4% in experiment [9]; 110% in [10]; 95.3% in experiment [11]; 90.8% in [12]. The growth in [13] is 88.9%; in experiment [14], 75.7%; in experiment [15], 104%; in experiment [16] it was 84.4%; in experiment [17] it was 92.9%; in [18], 100%. In addition, the growth is 111% in experiment [19] and 92.3% in experiment [20].
With `O=S(=O)(Nc1ccc(-n2cnc3cc(-c4ccc(O)cc4)ccc32)cc1)c1ccccc1`, the growth in experiment [1] is 99.8%; in experiment [2] it was 92.1%; in [3] it was 93%; in [4] it was 102%; in experiment [5], 95.1%; in [6] it was 130%. Further, the growth in experiment [7] is 50.8%; in experiment [8] it was 77.2%; in experiment [9], 101%; in [10], 136%; in experiment [11] it was 105%; in experiment [12] it was 65.4%. Moreover, the growth is 100% in [13]; 85.1% in experiment [14]; 103% in experiment [15]; 78.4% in [16]; 87.9% in experiment [17]; 67.3% in experiment [18]. Also, the values for the growth in experiment [19] and in experiment [20] were 106% and 85.1%, respectively.
For the molecule `COc1cc2nc(-c3ccc(C(F)(F)F)cc3)cc(OCCCN3CCCC3)c2cc1OC`, the growth in experiment [1] is 57.3%; in [2], -8.25% (active); in [3], 62.8%; in [4] it was 63.6%; in experiment [5], 22%; in experiment [6], 23.2%. Moreover, the growth is 28.5% in [7]; 39.9% in [8]; 48.4% in experiment [9]; 22.1% in [10]; 41.7% in experiment [11]; 24.6% in [12]. Besides, the growth in experiment [13] is 51.2%; in experiment [14], 25.7%; in [15] it was 44.4%; in experiment [16], 45.5%; in [17], -28.3% (active); in [18] it was 45.8%. The figures for the growth in [19] and in experiment [20] were 22.7% and -38.4% (active), respectively.
In the case of `COc1cc(C2=C(c3cn(C)c4ccccc34)COC2=O)cc(OC)c1OC`, the growth was 14.2% in [1]; 15.3% in experiment [2]; 26.6% in experiment [3]; 31.7% in experiment [4]; 3.03% (active) in experiment [5]; 19.1% in [6]. The growth is 3.38% (active) in experiment [7]; 18.4% in [8]; 20.9% in experiment [9]; -4.65% (active) in experiment [10]; 19.9% in experiment [11]; 6.17% (active) in experiment [12]. For the same molecule, the growth is 44.5% in experiment [13]; 22.5% in experiment [14]; -21% (active) in [15]; 25.8% in [16]; -5.22% (active) in experiment [17]; -19.7% (active) in experiment [18]. The growth in [19] is 67.4%; in experiment [20], -13.9% (active).
With `O=C1Nc2cc(-c3ccc(NC(=O)c4ccccc4)cc3)ccc2/C1=C/c1ccc[nH]1`, the growth is 66.7% in [1]; 90.6% in experiment [2]; 94.1% in [3]; 104% in [4]; 83.4% in experiment [5]; 115% in [6]. Moreover, the growth was 92.2% in experiment [7]; 103% in experiment [8]; 107% in experiment [9]; 118% in experiment [10]; 98.9% in experiment [11]; 95.1% in experiment [12]. Besides, the growth in [13] was 102%; in experiment [14], 90%; in experiment [15], 111%; in experiment [16] it was 101%; in experiment [17], 106%; in [18] it was 98%. Also, the growth in experiment [19] was 110%; in [20], 105%.
